# Most compounds without a hit are left out; they make up all but 2.4% or so of the library.
# HSF1 inh = HSF1 inhibition; activity change, negative = inhibition, % at 7.5 µM (by protocol); actives 0.77% (n = 300,000); NIH3T3-HGL HSE-luciferase, MG132-induced, luminescence 8 h; hits give low values;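 active means more than half of replicate wells show activity change below -50%, luminescence cut by over half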;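 further: luciferase reports HSF-1 transcriptional activity via heat shock element; 0% = median of DMSO wells and -100% = zero luminescence signal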
# HSP90 refold inh = inhibitors of HSP90 luciferase refolding in rabbit reticulocyte lysate | luciferase refolding luminescence, 3 h | inhibition, % at 5.6 µM | actives 0.91% (n = 290,000);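 active means inhibition above the screen-wide mean plus 3 SD, computed separately per campaign, cut at about 16% in these data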;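 further: 0% = DMSO wells and 100% = 60 µM geldanamycin wells; inhibitors lower the luminescence because luciferase stays unfolded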
# STAT1 inh = STAT1 signaling inhibition | NIH 3T3 STAT1-luciferase reporter, IFN-gamma, luminescence | inhibition, % at 5.5 µM | actives 0.35% (n = 200,000);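 active means inhibition above a set limit, the mean inhibition across all tested compounds plus 3 SD, cut at about 34% in these data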;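 further: 0% = IFN-gamma with DMSO and 100% = IFN-gamma with 300 µM nifuroxazide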
# TRAIL sens C8 = sensitizes caspase-8 expressing cells to TRAIL; actives 1% (n = 360,000); NB7+C8 cells + TRAIL, ATPlite viability luminescence; inhibition (viability loss, TRAIL sensitization), % at 10 µM;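 active means compounds causing at least 50% loss of cell viability in the single-dose screen, relative to plate controls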
# STAT3 inh-1 = reduces IL-6 driven STAT3 reporter signal; U3A cells, IL-6 STAT3-luciferase reporter, luminescence; host cell line lacks STAT1; inhibition, % at 5.5 µM; actives 0.89% (n = 190,000);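 active means inhibition above the mean inhibition across all screened compounds plus 3 SD, cut at about 44% in these data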;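 further: 0% = DMSO only wells and 100% = 100 µM nifuroxazide control wells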
# PPC-1+TRAIL kill = compounds killing PPC-1 cancer cells with TRAIL present (potentiator screen, no TRAIL-free arm) | actives 0.41% (n = 220,000) | cell killing (% activity), % at 4 µM or 5 µM | PPC-1 cells + TRAIL, ATPLite viability luminescence;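 active means cell killing above 50% in the first pass at 4 µM, then a duplicate retest at 5 µM averaging 50% or more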;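 further: plate controls were cells with TRAIL plus DMSO for no effect and medium-only wells lacking cells for full effect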
# STAT3 inh-2 = STAT3 inhibition, confirmation assay; shares compounds with STAT3 inh-1; U3A cells, IL-6 STAT3 luciferase reporter, luminescence; cell line lacks STAT1; inhibition, % at 5.7 µM; actives 45% (n = 1,200); AID 1265;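 active means inhibition above the hit cutoff computed for the primary STAT3 screen, cut at about 44% in these data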;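 further: 0% = IL-6 plus DMSO and 100% = IL-6 plus nifuroxazide control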
# NFkB inh 2 = counter-screen for STAT3 inhibitors: NF-kappaB inhibition; HEK293T NF-kB luciferase reporter, TNF-alpha induced; shares compounds with STAT3 inh-1; AID 1308; inhibition, % at 5.7 µM; actives 36% (n = 1,200);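 active means inhibition above the mean of solvent-only control wells plus 3 SD, cutoff set per campaign, cut at about 13% in these data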;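 further: 0% = TNF-alpha with DMSO and 100% = TNF-alpha with MG high control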
# STAT1 inh 2 = inhibits STAT1, counter-screen to STAT3 inhibitors; NIH 3T3 STAT1-luciferase reporter, IFN-gamma induced, luminescence; shares compounds with STAT3 inh-1; actives 27% (n = 1,200); inhibition, % at 5.7 µM; AID 1317;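 active means inhibition above the mean plus 3 SD of solvent-only control wells, limit set per screening run, cut at about 16% in these data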;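 further: 0% = DMSO with IFN-gamma and 100% = nifuroxazide control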
# The depositor's hits bear a star; / = not tested or not shown.
SMILES,HSF1 inh,HSP90 refold inh,STAT1 inh,TRAIL sens C8,STAT3 inh-1,PPC-1+TRAIL kill,STAT3 inh-2,NFkB inh 2,STAT1 inh 2
CCC1CCCCN1S(=O)(=O)c1ccc(NC(=O)c2nc(S(C)(=O)=O)ncc2Cl)cc1 (stereo not given),-84*,9,/,92*,/,/,/,/,/
Cc1nnsc1NC(=O)OCc1ccc(Cl)cc1Cl,3,1,3,12,27,17,/,/,/
CCN1CCN(C(=O)c2cc(COc3ccc4ncccc4c3)on2)CC1,-8,4,22,-1,45*,2,42,12,18*
CCCCCCCCNS(=O)(=O)CCNCc1ccccc1OC,/,/,/,-3,/,/,/,/,/
S=C(Nc1ccccc1)Nc1nc2ccccc2n1CCOc1ccccc1,-6,4,-5,4,-1,18,/,/,/
COc1ccc(C(=O)Nc2ccc(S(=O)(=O)N3CCc4ccccc43)cc2)cc1,2,13,5,24,51*,/,39,13*,2
CCCCc1ccc(/C=C(\C#N)C(N)=S)s1,/,-1,23,3,44*,-2,42,-14,17*
CCOC(=O)C(=NO)C1=CSC2=NNC(C)(C)N12,/,/,/,3,/,/,/,/,/
COc1ccc(S(=O)(=O)c2ccc(OC)cc2)cc1,-7,4,3,-6,-4,20,/,/,/
CCN1CCN(S(=O)(=O)c2cc(OCC(=O)NC3CCCCC3)c(C)cc2Cl)CC1,5,0,21,18,77*,3,57*,19*,8
COC(=O)C1=CN(c2ccc3c(c2)OCO3)C(N)=C(C#N)C1c1ccccc1 (stereo not given),/,/,/,5,/,/,/,/,/
COc1ccc(C=O)cc1Cn1ccnc1C,-77*,-4,-3,-2,8,19,/,/,/
O=c1c(-c2cc3ccccc3[nH]2)nc2ccccc2n1C(CCc1ccccc1)c1nc2ccccc2[nH]1 (stereo not given),/,/,/,3,/,/,/,/,/
CCCCN(C)CCNC(=O)c1cn(C)c(=O)c2c1c1ccccc1n2C,1,-2,/,-5,/,/,/,/,/
CCOC(=O)c1sc(NC(=O)c2cc(-c3ccc(C)cc3)nc3ccccc23)c(C#N)c1C,-10,-1,-7,47,-1,19,/,/,/
Cc1nc(CN(C)C(=O)c2cc(COc3ccc4ncccc4c3)on2)cs1,-1,3,27,17,71*,0,62*,19*,24*
COc1ccc(/C=C/C(=O)OCC(=O)N2c3ccccc3CC2C)cc1 (stereo not given),/,/,/,-18,/,/,/,/,/
Cc1ccc(C(=O)COC(=O)c2cccs2)cc1,11,-4,25,40,47*,15,6,-23,-66
CCCN(C)C[C@@H]1OCc2cnnn2CCCC(=O)N([C@H](C)CO)C[C@H]1C,/,/,/,-1,/,/,/,/,/
CC(C)(C)c1ccc(NC(=O)CON=C(N)c2ccccc2)cc1,/,/,/,-1,/,/,/,/,/
COC(=O)c1cccc(NC(=O)CCc2ccccc2)c1,5,-4,-12,2,-8,12,/,/,/
CCC1CCCCN1C(=O)c1cc(COc2ccc3ncccc3c2)on1 (stereo not given),-4,0,26,19,85*,15,83*,32*,21*
CCOC(=O)C1(C)CCCN1C(=O)c1snnc1C (stereo not given),/,/,/,7,/,/,/,/,/
CC(=O)Nc1ccc(S(=O)(=O)Oc2ccc(N3C(=O)C4CCCCC4C3=O)cc2)cc1 (stereo not given),-7,2,17,-1,73*,-17,61*,20*,19*
COc1ccc2nc(NC(=S)N(C)C)sc2c1,25,0,-77,32,44*,35,21,-48,-165
SMILES,HSF1 inh,HSP90 refold inh,STAT1 inh,TRAIL sens C8,STAT3 inh-1,PPC-1+TRAIL kill,STAT3 inh-2,NFkB inh 2,STAT1 inh 2
CCc1c(C)c2ccc(OCC(=O)OC(C)C)c(C)c2oc1=O,-1,3,7,17,56*,-2,48*,2,7
CC1(C)CC2CC(C)(CN2S(=O)(=O)c2ccc(C(=O)Nc3ccc(Cl)c(S(=O)(=O)N4CCOCC4)c3)cc2)C1 (stereo not given),6,2,8,15,45*,25,50*,22*,7
CCCc1nnc(N2C(=O)c3cccc4cccc(c34)C2=O)s1,10,0,7,2,-61,1,/,/,/
O=C1CC2(CCCC2)C(=O)N1CN1CCN(S(=O)(=O)c2cc(F)ccc2F)CC1,/,/,/,-5,/,/,/,/,/
CO[C@H]1CN(C)C(=O)c2ccc(NC(=O)c3ccc4c(c3)OCO4)cc2OC[C@H](C)N(CC2CC2)C[C@@H]1C,/,/,/,12,/,/,/,/,/
C1=C(CCNc2ncnc3c2[nH]c2ccccc23)CCCC1,/,6,29,39,83*,15,78*,41*,32*
O=C(Nc1ccccc1OC(F)F)c1ccccc1,2,0,0,-6,15,25,/,/,/
O=C(NCc1cccs1)c1ccc2nc([C@@H]3O[C@H](CO)[C@H](O)[C@H](O)[C@H]3O)[nH]c2c1,/,/,/,14,/,/,/,/,/
COC(=O)c1sc(NC(=O)c2ccco2)nc1C,5,-3,-7,12,10,2,/,/,/
O=C(Nc1ccccc1)c1cc2ccccc2o1,19,13,-49,56*,44*,32,10,-43,-120
O=C1/C(=C/c2ccc(S(=O)(=O)O)cc2S(=O)(=O)O)CCc2ccccc21,/,/,/,-18,/,/,/,/,/
CCCCNc1cc(C)nc(NCc2ccccc2)n1,-12,6,32,8,44*,20,35,13*,27*
Cc1ccc(C(=O)N/C(=C\c2cn(S(=O)(=O)N(C)C)c3ccccc23)C(=O)NCCN2CCOCC2)cc1,9,-1,/,-5,/,/,/,/,/
CC(=O)Nc1ccc(C(=O)Nc2ccc3c(c2)OCCO3)cc1,2,-1,/,18,/,/,/,/,/
N#Cc1c(NC(=O)c2ccccc2)sc2c1CCCCC2,0,7,-20,53*,52*,36,5,-25,-147
COc1cc(NC(=O)C2CC(c3ccccc3O)=NO2)cc(OC)c1OC (stereo not given),/,/,/,-22,/,/,/,/,/
COc1cc(OC)cc(C(=O)Nc2ccc(-c3nc4ccccc4o3)cc2)c1,2,3,9,-2,46*,11,45*,3,12
